Active and inactive are the calls of the source.
How the values were obtained:
Albumin (Bos taurus) = Albumin (Bos taurus) (UniProt P02769); test: compounds binding labelled BSA control protein – biochemical, small-molecule microarray, Alexa647 label, 635/667 nm fluorescence, artefact control for SMM control protein annotation, profiling panel (AID 1118); conditions: BSA-A647 binding, fluorescence 635 nm, higher = more signal;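 also: score merges 667 nm emission intensity and signal-to-noise per printed compound spot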
Sequence of Albumin (Bos taurus) (P02769 whole entry, looked up): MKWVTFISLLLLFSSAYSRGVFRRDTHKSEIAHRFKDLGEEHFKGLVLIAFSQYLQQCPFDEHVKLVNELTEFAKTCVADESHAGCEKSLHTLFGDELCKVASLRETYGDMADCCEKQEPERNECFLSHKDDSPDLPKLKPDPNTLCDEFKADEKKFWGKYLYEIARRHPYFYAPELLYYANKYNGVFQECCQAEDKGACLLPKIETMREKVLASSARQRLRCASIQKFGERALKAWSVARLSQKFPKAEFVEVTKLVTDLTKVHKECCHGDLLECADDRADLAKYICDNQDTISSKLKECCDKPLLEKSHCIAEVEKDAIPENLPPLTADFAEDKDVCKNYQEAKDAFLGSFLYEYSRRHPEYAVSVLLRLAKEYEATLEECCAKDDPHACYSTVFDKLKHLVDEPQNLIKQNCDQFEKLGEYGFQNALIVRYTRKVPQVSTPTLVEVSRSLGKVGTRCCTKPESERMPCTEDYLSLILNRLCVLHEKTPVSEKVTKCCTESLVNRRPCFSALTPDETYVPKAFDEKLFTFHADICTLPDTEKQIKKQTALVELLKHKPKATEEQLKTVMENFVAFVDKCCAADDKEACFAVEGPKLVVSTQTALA

[1] = probe aXIP binding to arrayed compounds – biochemical, NeuroSMM set, 635/667 nm fluorescence, primary screen (AID 1119); conditions: small-molecule microarray, higher = more signal, called active from +8 up or from −8 down;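 also: probe is the protein aXip251-270 applied at 1 µg/mL to compound-printed slides; binding of probe to printed compounds measured as 667 nm fluorescence plus signal to noise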
[2] = probe aNOTCH3 binding on compound microarray – biochemical, small-molecule microarray, 635/667 nm fluorescence, primary screen (AID 1120); conditions: higher = more signal;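 also: probe is a biotin-tagged antibody raised against NOTCH3 rather than NOTCH3 protein; score merges spot fluorescence near 667 nm with spot signal to noise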
[3] = probe aNOTCH2 binding on compound microarray – biochemical, small-molecule microarray, 635/667 nm fluorescence, primary screen (AID 1121); conditions: higher = more signal;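 also: score merges feature fluorescence read at 667 nm with its signal to noise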
[4] = target: Carbonic anhydrase 2 (Homo sapiens) (UniProt P00918); test: compounds binding carbonic anhydrase 2 – biochemical, small-molecule microarray, Alexa647-labelled CAII, profiling panel (AID 1122); conditions: CAII-A647 binding fluorescence, higher = more signal
[5] = COS7 lysate on small-molecule microarray, probe aHis, 635 nm (AID 1123); conditions: COS7 cell lysate, fluorescence, higher = more signal;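 also: z-score combines 667nm fluorescence intensity with signal-to-noise per printed compound spot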
[6] = probe aLAP1 signal on lysate-treated microarray – cell lysate, small-molecule microarray, COS7 lysate, primary screen (AID 1124); conditions: probe aLAP1, fluorescence, higher = more signal;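 also: lysate comes from COS7 cells expressing LAP1 and is applied at 0.3 µg/mL; score merges spot fluorescence near 667 nm with signal-to-noise over triplicate slides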
Sam68 (KHDRBS1) = test: compounds binding KHDRBS1 protein – biochemical, small-molecule microarray, 635 nm fluorescence, primary screen (AID 1125); conditions: higher = more signal;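 also: score merges 667 nm channel intensity with signal to noise over triplicate slides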
[7] = system: Chordin-like protein 2 (CHRDL2); test: compounds binding chordin-like 2 – biochemical, small-molecule microarray, 635 nm fluorescence, primary screen (AID 1126); conditions: fluorescence 635 nm, higher = more signal;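 also: printed compound slides probed with Chrdl2 protein at 4 µg/mL for 1 h at 4 C; score merges 667 nm emission intensity with signal to noise over three replicate slides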
[8] = target: Concanavalin-A (Canavalia ensiformis) (UniProt P02866); test: compounds binding concanavalin A lectin – biochemical, small-molecule microarray, Alexa647 label, 635 nm, artefact control for SMM control protein annotation, primary screen (AID 1127); conditions: ConA-A647 binding fluorescence, higher = more signal;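 also: z combines 667 nm emission intensity with signal-to-noise across three replicate slides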
Sequence of Concanavalin-A (Canavalia ensiformis) (P02866 whole entry, looked up): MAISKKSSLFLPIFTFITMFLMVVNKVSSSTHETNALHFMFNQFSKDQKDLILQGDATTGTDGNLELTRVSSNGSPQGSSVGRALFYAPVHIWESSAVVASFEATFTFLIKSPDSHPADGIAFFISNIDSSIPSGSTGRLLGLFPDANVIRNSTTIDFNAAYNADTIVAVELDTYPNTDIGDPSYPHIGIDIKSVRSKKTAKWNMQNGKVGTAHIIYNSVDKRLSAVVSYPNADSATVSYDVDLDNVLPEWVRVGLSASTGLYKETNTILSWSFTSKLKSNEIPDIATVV

[9] = compounds binding Alexa647 anti-His antibody – biochemical, small-molecule microarray, 635 nm fluorescence, artefact control for SMM control protein annotation, primary screen (AID 1128); conditions: higher = more signal;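 also: score merges feature fluorescence with signal-to-noise for each printed compound spot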
[10] = system: Human papillomavirus type 1a E7 protein (residues 1-88); test: HPV1a E7 small-molecule binders, primary screen, biochemical, small-molecule microarray, residues 1-88, 635 nm (AID 1129); conditions: small-molecule microarray binding, fluorescence 635 nm; higher = more signal
[11] = target: Focal adhesion kinase 1 (Homo sapiens) (UniProt Q05397); test: PTK2 protein binding on printed compound slides – biochemical, small-molecule microarray, 635/667 nm fluorescence, BSA, DTT, primary screen (AID 1130); conditions: 635 nm fluorescence, higher = more signal;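 also: composite of spot emission at 667 nm and signal to noise over triplicate slides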
Sequence of Focal adhesion kinase 1 (Homo sapiens) (Q05397 whole entry, looked up): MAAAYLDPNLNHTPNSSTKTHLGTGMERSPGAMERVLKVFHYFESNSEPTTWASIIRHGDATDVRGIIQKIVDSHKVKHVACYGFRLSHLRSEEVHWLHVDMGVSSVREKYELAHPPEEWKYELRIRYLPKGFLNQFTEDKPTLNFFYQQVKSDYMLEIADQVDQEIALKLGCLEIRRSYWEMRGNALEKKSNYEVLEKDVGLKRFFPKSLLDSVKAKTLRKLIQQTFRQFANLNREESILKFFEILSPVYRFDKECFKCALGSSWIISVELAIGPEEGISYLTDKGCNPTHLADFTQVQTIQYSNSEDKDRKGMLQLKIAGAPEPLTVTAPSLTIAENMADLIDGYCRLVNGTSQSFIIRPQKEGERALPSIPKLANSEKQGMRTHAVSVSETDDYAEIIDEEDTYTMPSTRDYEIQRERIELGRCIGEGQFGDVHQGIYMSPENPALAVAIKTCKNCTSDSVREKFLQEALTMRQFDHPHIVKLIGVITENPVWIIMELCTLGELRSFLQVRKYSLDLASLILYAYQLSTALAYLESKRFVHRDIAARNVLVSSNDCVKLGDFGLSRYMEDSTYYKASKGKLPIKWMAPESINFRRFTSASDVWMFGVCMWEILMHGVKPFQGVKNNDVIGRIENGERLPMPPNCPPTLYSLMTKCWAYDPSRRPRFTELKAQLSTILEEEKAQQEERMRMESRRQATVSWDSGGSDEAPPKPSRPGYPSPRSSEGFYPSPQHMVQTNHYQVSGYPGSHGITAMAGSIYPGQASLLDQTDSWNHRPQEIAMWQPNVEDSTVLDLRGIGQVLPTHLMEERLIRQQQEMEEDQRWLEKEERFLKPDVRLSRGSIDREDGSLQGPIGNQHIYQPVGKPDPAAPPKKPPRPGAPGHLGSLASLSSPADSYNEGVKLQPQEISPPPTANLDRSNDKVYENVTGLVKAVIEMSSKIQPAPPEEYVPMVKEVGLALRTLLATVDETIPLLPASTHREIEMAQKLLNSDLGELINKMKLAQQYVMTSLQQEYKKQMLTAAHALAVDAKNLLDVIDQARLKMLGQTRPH

[12] = system: Fibrinogen (Alexa647-labelled); test: Alexa647-fibrinogen binding to printed small molecules – biochemical, small-molecule microarray, 635/667 nm fluorescence, artefact control for SMM control-protein annotation, profiling panel (AID 1131); conditions: fibrinogen-A647 binding fluorescence, higher = more signal;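 also: z-score merges 667 nm fluorescence with per-spot signal-to-noise over triplicate slides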
[13] = target: Follistatin (Homo sapiens) (UniProt P19883); test: FST protein binding to printed compounds – biochemical, small-molecule microarray, 635/667 nm fluorescence, primary screen (AID 1132); conditions: 635 nm fluorescence, higher = more signal
Sequence of Follistatin (Homo sapiens) (P19883 whole entry, looked up): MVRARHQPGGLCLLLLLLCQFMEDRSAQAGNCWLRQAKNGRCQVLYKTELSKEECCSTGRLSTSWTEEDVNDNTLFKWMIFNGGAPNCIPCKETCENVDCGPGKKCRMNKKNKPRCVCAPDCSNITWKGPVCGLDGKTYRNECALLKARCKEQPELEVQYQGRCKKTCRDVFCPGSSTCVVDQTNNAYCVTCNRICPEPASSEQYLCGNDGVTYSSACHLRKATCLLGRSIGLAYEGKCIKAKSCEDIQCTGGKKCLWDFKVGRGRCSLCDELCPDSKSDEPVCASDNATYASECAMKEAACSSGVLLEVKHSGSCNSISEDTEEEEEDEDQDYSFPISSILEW

[14] = target: Fibroblast growth factor 2 (Homo sapiens) (UniProt P09038); test: basic fibroblast growth factor binding to printed compounds – biochemical, small-molecule microarray, 635/667 nm fluorescence, primary screen (AID 1133); conditions: FGF2, fluorescence 635/667, higher = more signal
Sequence of Fibroblast growth factor 2 (Homo sapiens) (P09038 whole entry, looked up): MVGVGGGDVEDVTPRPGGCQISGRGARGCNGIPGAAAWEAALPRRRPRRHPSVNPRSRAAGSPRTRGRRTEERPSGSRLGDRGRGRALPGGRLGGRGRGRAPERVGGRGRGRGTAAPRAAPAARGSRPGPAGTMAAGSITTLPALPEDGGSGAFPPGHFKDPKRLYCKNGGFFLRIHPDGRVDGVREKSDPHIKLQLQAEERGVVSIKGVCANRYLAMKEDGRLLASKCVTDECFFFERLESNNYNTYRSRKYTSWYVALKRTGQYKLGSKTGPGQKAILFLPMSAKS

[15] = JC-1 mitochondrial potential readout, lung cancer cells – cell-based, A549, JC-1 fluorescence, basal, 24 h, 100 nL, profiling panel (AID 1138); conditions: higher = more signal;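 also: A549 lung adenocarcinoma cells under basal conditions with no added stimulus; test concentration not given here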
Lefty1 = Lefty1 protein binding to printed compounds – biochemical, small-molecule microarray, 635/667 nm fluorescence, primary screen (AID 1139); conditions: fluorescence 635/667, higher = more signal
[16] = system: wheat germ agglutinin (Triticum aestivum), Alexa647-labelled; test: Alexa647-WGA lectin binding to printed small molecules – biochemical, small-molecule microarray, 635/667 nm fluorescence, artefact control for SMM control-protein annotation, profiling panel (AID 1140); conditions: WGA-A647 binding, 635 nm fluorescence, higher = more signal;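 also: score merges 667 nm feature emission with signal to noise over triplicate slides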
[17] = target: Luciferin 4-monooxygenase (Photinus pyralis) (UniProt P08659); test: inhibition of purified Photinus pyralis luciferase – biochemical, luminescence, purified enzyme, 2006 set, primary screen (AID 1141); conditions: purified firefly luciferase, SteadyGlo luminescence, 30 min; higher = more signal, called active from +8 up or from −8 down;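 also: cell-free assay with purified firefly luciferase at 100 ng per well in PBS; test concentration not given here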
Sequence of Luciferin 4-monooxygenase (Photinus pyralis) (P08659 whole entry, looked up): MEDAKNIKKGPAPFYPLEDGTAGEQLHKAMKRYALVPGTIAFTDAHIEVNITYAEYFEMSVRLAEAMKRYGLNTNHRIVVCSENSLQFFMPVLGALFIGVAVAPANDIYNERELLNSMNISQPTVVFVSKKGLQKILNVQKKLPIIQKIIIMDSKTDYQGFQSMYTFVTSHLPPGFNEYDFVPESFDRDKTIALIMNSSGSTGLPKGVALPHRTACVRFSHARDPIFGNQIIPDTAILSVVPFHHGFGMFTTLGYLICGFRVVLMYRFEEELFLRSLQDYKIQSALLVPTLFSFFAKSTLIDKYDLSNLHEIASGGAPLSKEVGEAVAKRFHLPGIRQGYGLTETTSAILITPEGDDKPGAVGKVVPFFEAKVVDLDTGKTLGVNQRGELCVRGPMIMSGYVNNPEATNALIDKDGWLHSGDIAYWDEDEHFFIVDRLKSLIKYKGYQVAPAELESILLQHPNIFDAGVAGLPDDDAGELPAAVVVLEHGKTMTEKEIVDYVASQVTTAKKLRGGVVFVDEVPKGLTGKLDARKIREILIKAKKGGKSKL

Row | SMILES | composite z-score (Albumin (Bos taurus)) | composite Z-score [1] | composite z-score [2] | composite z-score [3] | composite z-score [4] | composite z-score [5] | composite z-score [6] | composite z-score (Sam68 (KHDRBS1)) | composite z-score [7] | composite z-score [8] | composite z-score [9] | composite z-score [10] | composite z-score [11] | composite z-score [12] | composite z-score [13] | composite z-score [14] | z-score [15] | composite z-score (Lefty1) | composite z-score [16] | z-score [17]
1 | CS(=O)(=O)CCOC(=O)C1=CC(c2ccc(CO)cc2)=CC(c2cccs2)N(Cc2cccc(OC(F)(F)F)c2)C=C1C(=O)OCCS(C)(=O)=O (stereo not given) | 0.735 | -0.0662 (inactive) | 0.152 | -0.0259 | 0.664 | 1.68 | 0.442 | 1.13 | 0.217 | 0.911 | 0.419 | 0.969 | 0.513 | 1.01 | 1.21 | 0.0903 | 1.91 | 0.836 | 0.929 | -1.86 (inactive)
2 | C=C(CCCC)C(=O)CC[C@H](OC(C)=O)c1ccc(CO)o1 | -0.471 | 0.304 (inactive) | 0.0701 | -0.117 | 0.637 | 0.136 | 0.164 | 0.865 | -0.149 | -0.0156 | -0.273 | 0.228 | -0.0408 | -0.332 | 1.03 | 0.361 | -0.0332 | 0.861 | -0.276 | -1.77 (inactive)
3 | C=CCOC(=O)[C@@H]1[C@H]2C(=O)O[C@H](c3ccccc3)[C@H](c3ccccc3)N2[C@H](c2ccc(OCCOC(=O)[C@H]3C[C@H]4C(=O)N[C@@H](Cc5ccccc5)C(=O)N4[C@H]3c3ccc(O)cc3)cc2)[C@@]12C(=O)Nc1ccc(I)cc12 | -0.893 | 1.43 (inactive) | 0.0092 | 0.27 | 0.554 | 0.931 | 1.17 | 1.29 | 1.12 | 1.16 | 1.77 | 1.19 | 0.0087 | 0.521 | 1.36 | 1.39 | -1.55 | 1.32 | 0.815 | -1.79 (inactive)
4 | Cc1ccc([C@H]2C(C(=O)O)=C[C@@H](C(C)C)N2S(=O)(=O)c2ccc(C)cc2)cc1 | 0.284 | -0.236 (inactive) | 0.0596 | 0.0161 | 0.772 | 2.86 | -0.134 | 1.3 | -0.209 | 0.555 | 1.96 | 1.29 | 1.3 | 0.956 | 0.126 | -0.376 | -0.209 | -0.297 | 0.133 | 1.85 (inactive)
5 | COC(=O)c1c2oc(c1C(=O)OC)C(=O)N[C@H](Cc1ccccc1)Cn1nncc1C1(CCCCC1)NC(=O)N[C@H](CO)CC2 | -0.399 | 0.699 (inactive) | -0.143 | -0.192 | 0.163 | 0.388 | -0.0073 | 0.702 | 0.419 | 0.0053 | 0.265 | 0.275 | 0.13 | -0.0472 | 0.373 | 0.1 | 3.5 | 0.553 | -0.0322 | -0.676 (inactive)
6 | COc1ccc([Si](C)(C)[C@@H]2[C@@H](CCO)O[C@]3(C(=O)N(Cc4cccc(N(C=O)c5ccccc5)c4)c4ccccc43)[C@H]2C)cc1 | 0.492 | 0.492 (inactive) | -0.0328 | -0.0876 | 0.457 | 0.46 | -0.206 | 1.32 | -0.179 | 1.1 | 1.25 | 1.04 | 0.228 | 0.508 | 1.18 | 0.598 | -0.0337 | 0.127 | 0.893 | 0.505 (inactive)
7 | O=C(NCc1ccccc1)[C@@H]1c2ccccc2C(=O)N(C2CCCCC2)[C@H]1c1ccc(CO)cc1 | 0.654 | 0.142 (inactive) | -0.112 | -0.286 | 0.795 | 0.642 | 1.78 | 0.467 | -0.475 | 0.335 | 0.61 | 1.01 | 0.405 | -0.0594 | 1.29 | 0.487 | 2.15 | 0.917 | 0.803 | -0.441 (inactive)
8 | CC1CC/C=C\[C@H]2OC34C=CCN(CCN5CCOCC5)C(=O)[C@H]3N(CCCCCO)C(=O)[C@@H]4C2C(=O)O1 (stereo not given in full) | -1.19 | 0.905 (inactive) | -0.178 | -0.175 | 0.899 | -0.471 | -0.653 | -1.25 | -0.191 | -0.233 | -0.417 | -1.44 | -0.197 | -1.2 | -0.381 | -0.206 | -0.485 | -0.376 | -0.577 | -0.115 (inactive)
9 | COCCOC(=O)N1C(=O)[C@@]2(c3ccccc31)[C@H](C(=O)N1CCCCCCC1)[C@H]1C(=O)O[C@H](c3ccccc3)[C@H](c3ccccc3)N1[C@@H]2c1ccccc1OCCO | 0.911 | 3.89 (inactive) | 1.5 | 0.699 | 0.838 | 3.32 | 1.19 | 1.29 | 1.32 | 1.2 | 2.04 | 1.27 | 1.26 | 0.802 | 1.47 | 0.662 | -0.647 | 1.47 | 1.53 | 0.131 (inactive)
10 | O=C1C2C=CC(C(O)c3ccc(B(O)O)cc3)N(Nc3ccc([N+](=O)[O-])cc3)C2C(=O)N1c1ccccc1 (stereo not given) | 0.832 | 0.142 (inactive) | 0.172 | -0.0439 | 0.654 | 2.02 | 0.588 | 1.32 | 0.262 | 0.738 | 0.359 | 1.21 | -0.164 | 0.843 | 1.13 | 0.284 | 0.0898 | 0.284 | 1.11 | 0.491 (inactive)
11 | [N-]=[N+]=NCc1ccccc1C[C@@]1(C(=O)NCc2ccccc2)N=C(c2ccc(OCCCO)cc2)O[C@@H]1c1ccccc1CN=[N+]=[N-] | 0.684 | 0.936 (inactive) | 0.328 | 0.273 | 0.669 | 2.21 | 0.745 | 1.3 | -0.106 | 1 | 1.44 | 1.17 | 0.96 | 0.915 | 0.557 | 0.0516 | 0.573 | -0.621 | 1.03 | 0.0675 (inactive)
12 | O=C1O[C@H](c2ccccc2)[C@H](c2ccccc2)N2[C@H]1[C@@H](C(=O)Nc1nc3ccccc3s1)[C@]1(C(=O)Nc3ccc(C#CC4=CCCCC4)cc31)[C@H]2c1ccc(OCCO)cc1 | 0.897 | -0.495 (inactive) | 0.225 | -0.0144 | 0.761 | 2.68 | 0.596 | 1.3 | 0.448 | 1.12 | 1.62 | 1.18 | 0.148 | 0.831 | 1.12 | 0.579 | -2.24 | 0.077 | 0.916 | -3.28 (inactive)

— PubChem BioAssay
